The supplement of paper PMC7858590
“And” between values parts separate entries of the source, which are not always exact repeats. Equal entries are not always repeated. ± gives the standard deviation of the averaged measurements. Over roughly 3,800 compounds, “cell shape (eccentricity) Z-score vs DMSO control” has its median near 1.1; the lowest 2% begin near -4.7. Shown is part of a subset that was picked to be rich in the lowest values.

system: human monocyte-derived macrophages (M0); experiment: cell shape (eccentricity) Z-score vs DMSO control; higher = more elongated, M2-like morphology; details: 20 µM; 24 h; macrophage state: M0 (M-CSF)

Point of comparison: `Cc1cc(O)c2c(c1)C(=O)C1=C(C2=O)C(O)C(O)C(O)C1O` (stereo not drawn), “cell shape (Z-score)” value -13.9. Against it:
- COc1cc(O)c2c(c1)C(=O)c1cc(C)cc(O)c1C2=O — higher, 2.65
- Cc1cc(O)c2c(c1)C(=O)c1cccc(O)c1C2=O — higher, 3.93
- COc1c(OC)c(O)c2c(=O)c(O)c(-c3ccccc3)oc2c1OC — higher, 4.23
- CC(=O)NC(C(=O)O[C@H]1CCC(C)(C)[C@@H]2CC=C3C(=O)OCC3(O)[C@@]12C)C(C)C (stereo partly drawn) — higher, 0.522 ± 0.68
- CC(=O)O[C@@H]1[C@@H](O)[C@H](C)O[C@@H](O[C@H]2[C@@H]3C=CO[C@@H](O[C@@H]4O[C@H](CO)[C@@H](O)[C@H](O)[C@H]4O)[C@@H]3[C@@]3(CO)O[C@@H]23)[C@@H]1OC(=O)/C=C/c1ccc(O)cc1 — higher, -0.936 ± 2.8
- C=C1C(=O)O[C@@H]2/C=C(\C)CC/C=C(\C)CC[C@@H]12 — higher, -1.08
- C=C1C(=O)O[C@@H]2[C@H]3O[C@]3(C)CC/C=C(/C)CC[C@@H]12 — higher, -9.25
- C=C1C(=O)O[C@H]2[C@H]1CC/C(C)=C/CC[C@@]1(C)O[C@@H]21 — higher, -3.88
- C/C(=C\CC[C@@H](C)[C@H]1CC[C@@]2(C)C3CC[C@H]4C(C)(C)[C@@H](OC5OC(CO)C(OC6OC(CO)C(O)C(O)C6O)C(O)C5O)CC[C@@]45C[C@@]35CC(O)[C@]12C)C(=O)O (stereo partly drawn) — higher, 0.155
- Nc1ccc(S(=O)(=O)NC(=O)c2ccccc2)cc1 — higher, 0.441
- COc1nc(N)nc2c1ncn2[C@@H]1O[C@H](CO)[C@@H](O)[C@@H]1O — higher, 0.62 ± 1.5
- O=C(O)CCCN1C(=O)c2cccc3cccc(c23)C1=O — higher, 1.83
- O=C(O)CN1C(=O)c2cccc3cccc(c23)C1=O — higher, -6.86
- O=C(O)Cn1c(C(=O)Nc2nc(-c3ccccc3Cl)cs2)cc2ccccc21 — higher, 2.41
- O=c1[nH]c2cc(Cl)ccc2c(O)c1-c1cccc(Oc2ccccc2)c1 — higher, -0.358
- CN1C(C(=O)Nc2ccccn2)C(=O)c2ccccc2S1(=O)=O (stereo not drawn) — higher, 1.33
- CC(=O)C(C#N)C(=O)Nc1cc(Br)ccc1Br (stereo not drawn) — higher, -5.16
- C[C@@H]1CN([C@H](C)CO)S(=O)(=O)c2ccc(C#Cc3ccncc3)cc2O[C@H]1CN(C)C(=O)Nc1ccc2c(c1)OCO2 — higher, 3.81
- C[C@H]1CN([C@@H](C)CO)S(=O)(=O)c2ccc(C#Cc3ccncc3)cc2O[C@@H]1CN(C)C(=O)Nc1ccc2c(c1)OCO2 — higher, -10.9
- C[C@H]1CN([C@@H](C)CO)S(=O)(=O)c2ccc(C#Cc3ccccc3F)cc2O[C@H]1CN(C)C(=O)Cc1ccncc1 — higher, 2.68
- COc1cc2oc(-c3ccccc3)cc(=O)c2c(O)c1OC — higher, 3.73

For `CCN(CC)CCNC(=O)c1c(C)[nH]c(/C=C2\C(=O)Nc3ccc(F)cc32)c1C`, the “cell shape (Z-score)” value was 10.3 and 12.2.
